HIF-2a block – blocks HIF-2a reporter activity. AID 624352. 0.72% of 360,000 active. inhibition, % at 18.8 µM. 786-0 RCC cells HIF-2a reporter, luciferase luminescence, overnight;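 active = inhibition of the luminescence signal of 40% or more relative to plate controls, in a single-dose primary screen at 18.75 µM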
CF NFkB inh – inhibitors of cystic fibrosis induced NF-kB. 0.86% of 360,000 active. inhibition, % at 5 µM. KKLEB NF-kB-GFP reporter, PAF-induced, GFP fluorescence overnight. AID 588850;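 active = at least 50% inhibition at 5 µM, scaled per plate between neutral and stimulator controls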;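 note: PAF is a Pseudomonas aeruginosa culture filtrate used as stimulus; plate controls were PAF-stimulated DMSO wells for no effect and unstimulated DMSO wells for full effect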
Shn3 3UTR inh – inhibitors of Schnurri-3 3'UTR reporter in osteoblasts. inhibition, % at 12.5 µM. AID 588674. Clone20 osteoblast Shn3 3'UTR firefly luciferase, 24 h. 0.52% of 360,000 active;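 active = mean inhibition of at least 75% with every replicate also reaching 75%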;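 note: 0% = median of neutral control wells and 100% = pilot-screen positive control compound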
Peg3 prom inh – Peg3 promoter activity inhibition. HeLa PEG-Prom luciferase reporter, luminescence, overnight. inhibition, % at 20 µM. 1.7% of 360,000 active;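 active = inhibition of at least 50% at 20 µM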
KKLEB tox – reduces viability of KKLEB cystic fibrosis airway cells; activity change (cytotoxicity), % at 5 µM; AID 602141; 0.36% of 360,000 active; KKLEB CF airway cells viability, ATPlite luminescence, overnight; active compounds read low; cells stimulated with P. aeruginosa culture filtrate;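 active = corrected activity change at or below -50% at 5 µM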
* = called active by the depositor. Sampled rows, rich in hits. Any-hit rate of the full collection: about 2.6%.

For CCCCCCc1cc2cc(C(=O)Nc3ccc(OC)cc3)c(=O)oc2cc1O the results were HIF-2a block 16, CF NFkB inh 52*, Shn3 3UTR inh 18, Peg3 prom inh 43 and KKLEB tox -57*.
`N#Cc1ccccc1CSc1ncccc1C(=O)O` gave HIF-2a block 14, CF NFkB inh 15, Shn3 3UTR inh -9, Peg3 prom inh 4 and KKLEB tox -12.
Screening O=C(NCc1ccc(C(F)(F)F)cc1)c1cccc2c(-c3ccc(F)c(F)c3)coc12 returned HIF-2a block -25, CF NFkB inh -21, Shn3 3UTR inh 5, Peg3 prom inh -4 and KKLEB tox 13.
`CNc1nc(-c2cccc(C(=O)N(C)C)c2)cn2ccnc12` gave HIF-2a block 12, CF NFkB inh -4, Shn3 3UTR inh 11, Peg3 prom inh 20 and KKLEB tox 3.
COc1cc2nc(CSc3ncn[nH]3)[nH]c(=O)c2cc1OC was read as HIF-2a block 6, CF NFkB inh -5, Shn3 3UTR inh 6, Peg3 prom inh 13 and KKLEB tox 16.
For ON=C1c2cc(OCCN3CCCCC3)ccc2-c2ccc(OCCN3CCCCC3)cc21 the results were HIF-2a block -33, CF NFkB inh -8, Shn3 3UTR inh -9, Peg3 prom inh 111* and KKLEB tox -3.
NC(Cc1ccc(Cl)cc1)c1csc(NC(=O)NCCc2ccccc2)n1 (stereo not drawn) was read as HIF-2a block 8, CF NFkB inh 6, Shn3 3UTR inh -11, Peg3 prom inh 96* and KKLEB tox -24.
Screening CCCS(=O)(=O)c1ncc(Cl)c(C(=O)Nc2ccc(S(=O)(=O)Nc3ncccn3)cc2)n1 returned HIF-2a block -5, CF NFkB inh 20, Shn3 3UTR inh 1, Peg3 prom inh 14 and KKLEB tox -2.
`O=C1NC(=S)S/C1=C\c1cc2ccccc2nc1N1CCCCC1` gave HIF-2a block -53, CF NFkB inh 55*, Peg3 prom inh 38 and KKLEB tox -38.
`Cc1cccc(NC(=O)CSc2nc(C)c(CC(=O)c3ccc(Br)cc3)c(C)c2C#N)c1C` gave HIF-2a block 17, CF NFkB inh 26, Shn3 3UTR inh 49, Peg3 prom inh 71* and KKLEB tox -34.
Screening Cc1ccc(NC(=O)N2CCCC2C(=O)NCc2ccc(Cl)cc2)cc1 (stereo not drawn) returned HIF-2a block 2, CF NFkB inh -19, Shn3 3UTR inh 3, Peg3 prom inh 13 and KKLEB tox 4.
O=C1C(C2=NC(c3ccccn3)C3C(=O)N(c4ccc(Cl)cc4Cl)C(=O)C23)=C(O)c2ccccc21 (stereo not drawn) was read as HIF-2a block 16, CF NFkB inh 53*, Shn3 3UTR inh 13, Peg3 prom inh 51* and KKLEB tox -39.
`O=C(CNC(c1ccccc1)c1ccccc1)Nc1ccccc1-c1ccccc1` gave HIF-2a block 4, CF NFkB inh 45, Shn3 3UTR inh 78, Peg3 prom inh 5 and KKLEB tox -12.
`C=CCn1c(SCCN2CCCC2)nc2c([nH]c3ccccc32)c1=O` gave HIF-2a block 19, CF NFkB inh -4, Shn3 3UTR inh 12, Peg3 prom inh 14 and KKLEB tox -2.
For COc1ccc(-c2nn(-c3ccccc3)cc2C(=O)NC(=S)N2CCOCC2)cc1OC the results were HIF-2a block -89, CF NFkB inh 5, Shn3 3UTR inh -14, Peg3 prom inh -88 and KKLEB tox -1.
For O=C1c2cc(F)ccc2-n2c1nc1ccccc1c2=O the results were HIF-2a block -30, CF NFkB inh 83*, Shn3 3UTR inh 59, Peg3 prom inh 8 and KKLEB tox -27.
Screening C=CCC[C@H](Cc1ccc(F)cc1)C(=O)OC[C@H](Cc1c[nH]c2ccccc12)NC(=O)[C@@H](CC=C)CC(=O)N[C@H](CO)Cc1ccccc1 returned HIF-2a block 0, CF NFkB inh -8, Shn3 3UTR inh 92*, Peg3 prom inh 22 and KKLEB tox 8.
For COCCCn1c(-c2ccc(S(=O)(=O)N3CCOCC3)cc2)csc1=Nc1ccccc1 the results were HIF-2a block 12, CF NFkB inh -15, Shn3 3UTR inh 91*, Peg3 prom inh 9 and KKLEB tox 0.
Screening O=C(CCCN1C(=O)/C(=C/c2ccccc2Cl)SC1=S)NNC(=O)c1ccncc1 returned HIF-2a block 82*, CF NFkB inh -9, Shn3 3UTR inh 15, Peg3 prom inh 21 and KKLEB tox 22.

Compound activity deposited in PubChem by several laboratories.
